Screening results from PubChem BioAssay.
BAP1 block – inhibitors of BAP1 deubiquitinase, primary screen, biochemical, Ub-AMC fluorescence, kinetic; calls only at 20 µM; Ubiquitin carboxyl-terminal hydrolase BAP1 (Homo sapiens), Q92560; recombinant BAP1, Ub-AMC hydrolysis fluorescence kinetic; active compounds read low; AID 436, 2006; hit rate 0.48% among 72,000;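 active = activity remaining at or below 50% of control, provided the compound also passes the data quality filters; inactive = the rest, including low values that fail the filters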
M1 ag – M1 muscarinic receptor agonists, primary screen, CHO-M1 cells, Fluo-4 calcium, agonist mode | AID 626, 2007 | Fluo-4 calcium fluorescence; active compounds read high | Muscarinic acetylcholine receptor M1 | B-score at 10 µM | hit rate 3% among 64,000;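 active = fluorescence rise, raw or as B-score row- and column-corrected plate score, outside the 99.7% band of its plate's samples, either direction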
WNV NS2B-NS3 inh – inhibitors of WNV NS2B-NS3 protease, primary screen, biochemical, fluorogenic substrate | fluorogenic substrate Ex360/Em465; active compounds read low | z-score (concentration not given with the values) | hit rate 0.18% among 65,000 | AID 577, 2007; in the data active = z-score below about -3
M1 antagonist – antagonists of rat M1 muscarinic receptor; B-score at 10 µM; AID 628, 2007; CHO-M1 cells, Fluo-4 calcium, ACh EC80 antagonist mode; active compounds read low; Muscarinic acetylcholine receptor M1 (Rattus norvegicus), P08482; hit rate 3.4% among 64,000;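 active = calcium fluorescence response, raw or row-and-column corrected B-score, differing from the plate sample mean either way at a set confidence level, mostly lower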
Target sequence (P08482 whole entry, looked up): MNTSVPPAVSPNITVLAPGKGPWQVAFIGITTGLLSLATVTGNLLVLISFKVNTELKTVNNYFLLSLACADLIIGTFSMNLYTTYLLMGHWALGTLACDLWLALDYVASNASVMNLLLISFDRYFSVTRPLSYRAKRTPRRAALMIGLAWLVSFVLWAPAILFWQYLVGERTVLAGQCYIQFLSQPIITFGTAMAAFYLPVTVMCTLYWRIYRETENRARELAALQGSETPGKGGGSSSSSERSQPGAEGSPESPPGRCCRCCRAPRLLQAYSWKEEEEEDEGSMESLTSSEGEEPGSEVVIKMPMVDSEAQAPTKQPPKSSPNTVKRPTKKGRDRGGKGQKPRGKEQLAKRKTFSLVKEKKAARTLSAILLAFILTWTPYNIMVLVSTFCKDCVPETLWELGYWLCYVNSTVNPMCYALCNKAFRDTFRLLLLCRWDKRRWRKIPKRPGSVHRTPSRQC
A340 absorber – compound light absorbance at 340 nm, profiling panel, artefact control, biochemical, MLSMR library, data from PS, PMK, MK assays; 65,000 tested, under 10 active; compound absorbance at 340 nm, fold over control; fold change at 10 µM;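 active = at 10 µM dose, initial 340 nm absorbance at least 2 fold that of control wells; inactive = change under 2 fold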;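 note: initial absorbance extrapolated from kinetic A340 decline of NADH oxidation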
Autofluor 339 – intrinsic fluorescence of library compounds, ex339/em460 – biochemical, MLSMR library, data from DPM-DC assay, artefact control, profiling panel; hit rate 5.5% among 65,000; compound autofluorescence, ex339/em460 nm, NADH buffer; active compounds read high; 1 = no-compound wells, NADH background; fluorescence fold increase at 10 µM; AID 709, 2007;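 active = at 10 µM, mean starting fluorescence two-fold or more over control wells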;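 note: signal is the first read of a kinetic run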
M1 antag conf – rat M1 muscarinic receptor antagonists, confirmation, CHO cells, Fluo-4 calcium, duplicate; ACh EC80 antagonism; active compounds read low; hit rate 43% among 1,700; calcium response (max-min fluorescence) at 10 µM; shares compounds with M1 antagonist; AID 677, 2007;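 active = calcium response below the same-plate mean of wells given acetylcholine alone at its 80%-effect dose, minus 3 SD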
mGluR4 antag – human mGluR4 response to M1 antagonist hits, M1 allosteric modulator project, cell-based, antagonist mode, secondary assay 1 | shares compounds with M1 antagonist | CHO-mGluR4 calcium flux, Fluo-4 fluorescence, glutamate EC80; active compounds read low | fluorescence response (max-min) at 10 µM | hit rate 0.9% among 1,700 | AID 678, 2007;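 active = fluorescence response below the plate's average for near-maximal glutamate wells, less 3 SD of those wells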;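 note: raw unnormalized fluorescence span taken in the window right after glutamate addition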
Numbers stand for hits. Only some compounds are listed: those with a hit (about 9.7% of all), similar ones and a draw of the others.

What do the screens show for `Cc1nc(-c2ccc(-c3ccc(C(=O)N4CCc5cc6c(cc54)C4(CCN(C)CC4)CO6)cc3)c(C)c2)no1`?
BAP1 block: inactive

What do the screens show for `CC(C)c1cccc(C(C)C)c1OCCn1ccnc1`?
BAP1 block: inactive; M1 ag: inactive; WNV NS2B-NS3 inh: inactive; M1 antagonist: -2; A340 absorber: inactive; Autofluor 339: inactive; M1 antag conf: 416; mGluR4 antag: inactive

How did FC(F)(F)c1ccc2c(c1)ncn2C1CCN(Cc2nnnn2C2CCCCC2)CC1 do in these assays?
BAP1 block: inactive; M1 ag: inactive; WNV NS2B-NS3 inh: inactive; M1 antagonist: -14; A340 absorber: inactive; Autofluor 339: inactive; M1 antag conf: inactive; mGluR4 antag: inactive

Results for CCCCOc1ccc(CN2CCN(CCO)CC2)cc1 ?
BAP1 block: inactive; M1 ag: inactive; WNV NS2B-NS3 inh: inactive; M1 antagonist: -4.8; A340 absorber: inactive; Autofluor 339: inactive; M1 antag conf: 310; mGluR4 antag: inactive

How did Cc1nc2ccccc2c(=O)n1-c1ccccn1 do in these assays?
BAP1 block: inactive; M1 ag: inactive; WNV NS2B-NS3 inh: inactive; M1 antagonist: inactive; A340 absorber: inactive; Autofluor 339: inactive

How did c1cc2n(c1)-c1c(ccc3c1OCO3)CNC2c1ccc2c(c1)OCO2 (configuration not stated) do in these assays?
BAP1 block: inactive; M1 ag: inactive; WNV NS2B-NS3 inh: inactive; M1 antagonist: -10; A340 absorber: inactive; Autofluor 339: inactive; M1 antag conf: 305; mGluR4 antag: inactive

What do the screens show for `CN1CCC(N(C)c2ncnc3ccc(Br)cc23)CC1`?
BAP1 block: inactive; M1 ag: inactive; WNV NS2B-NS3 inh: inactive; M1 antagonist: -0.9; A340 absorber: inactive; Autofluor 339: inactive; M1 antag conf: inactive; mGluR4 antag: inactive

Results for Cc1nc2cc([N+](=O)[O-])ccc2c(=O)n1-c1ccc(Cl)cc1 ?
BAP1 block: inactive

How did Cc1c(Cl)c([N+](=O)[O-])nn1CC(=O)Nc1ccc(Cl)cc1C(=O)c1ccccc1 do in these assays?
BAP1 block: inactive

Results for CC(=NCCN1CCCCC1)c1c(O)n(Cc2ccccc2)c(=O)[nH]c1=O ?
BAP1 block: inactive; M1 ag: inactive; WNV NS2B-NS3 inh: inactive; M1 antagonist: -2.4; A340 absorber: inactive; Autofluor 339: inactive; M1 antag conf: inactive; mGluR4 antag: inactive

What do the screens show for `CCc1nc(N2CCNCC2)c(C#N)c2c1CSC(C)(C)C2`?
BAP1 block: inactive; M1 ag: inactive; WNV NS2B-NS3 inh: inactive; M1 antagonist: -5.2; A340 absorber: inactive; Autofluor 339: inactive; M1 antag conf: 264; mGluR4 antag: inactive

Results for CN(N=O)c1cc(O)ccc1O ?
BAP1 block: inactive

How did COc1ccc(C2NCc3ccc4c(c3-n3cccc32)OCO4)cc1O (configuration not stated) do in these assays?
BAP1 block: inactive; M1 ag: inactive; WNV NS2B-NS3 inh: inactive; M1 antagonist: -2.2; A340 absorber: inactive; Autofluor 339: inactive; M1 antag conf: 108; mGluR4 antag: inactive

What do the screens show for `CC1CN(c2ccc([N+](=O)[O-])cc2)CCN1` (configuration not stated)?
BAP1 block: inactive

How did NC(=O)C1(N2CCCCC2)CCN(Cc2ccccc2)CC1 do in these assays?
BAP1 block: inactive; M1 ag: inactive; WNV NS2B-NS3 inh: inactive; M1 antagonist: inactive; A340 absorber: inactive; Autofluor 339: inactive

What do the screens show for `O=c1c2ccccc2nc(-c2ccccc2)n1-n1cccc1`?
BAP1 block: inactive; M1 ag: inactive; WNV NS2B-NS3 inh: inactive; M1 antagonist: -2; A340 absorber: inactive; Autofluor 339: inactive; M1 antag conf: inactive; mGluR4 antag: inactive

What do the screens show for `CC1(C)CN=C(NCc2ccccc2Cl)S1`?
BAP1 block: inactive; M1 ag: inactive; WNV NS2B-NS3 inh: inactive; M1 antagonist: -5.1; A340 absorber: inactive; Autofluor 339: inactive; M1 antag conf: 350; mGluR4 antag: inactive

How did Oc1ccc(C2NCc3ccccc3-n3cccc32)cc1Cl (configuration not stated) do in these assays?
BAP1 block: inactive; M1 ag: inactive; WNV NS2B-NS3 inh: inactive; M1 antagonist: -3.5; A340 absorber: inactive; Autofluor 339: inactive; M1 antag conf: inactive; mGluR4 antag: inactive

How did C=C(C)[C@H]1Cc2c(ccc3c2O[C@@H]2COc4cc(OC)c(OC)cc4[C@@H]2C3=O)O1 do in these assays?
BAP1 block: inactive

What do the screens show for `O=[N+]([O-])c1ccc(NC23CC4CC(CC(C4)C2)C3)c2ncccc12`?
BAP1 block: inactive

Results for O=C(Cc1ccccc1)OCCN1CCCCC1 ?
BAP1 block: inactive; M1 ag: inactive; WNV NS2B-NS3 inh: inactive; M1 antagonist: -3.5; A340 absorber: inactive; Autofluor 339: inactive; M1 antag conf: 507; mGluR4 antag: inactive

What do the screens show for `Nc1ccccc1C(=O)OC1CSC1`?
BAP1 block: inactive; M1 ag: inactive; WNV NS2B-NS3 inh: inactive; M1 antagonist: -6.2; A340 absorber: inactive; Autofluor 339: inactive; M1 antag conf: inactive; mGluR4 antag: inactive

What do the screens show for `Cc1nc2ccccc2c(=O)n1-n1cnnc1`?
BAP1 block: inactive; M1 ag: inactive; WNV NS2B-NS3 inh: inactive; M1 antagonist: -2.7; A340 absorber: inactive; Autofluor 339: inactive; M1 antag conf: inactive; mGluR4 antag: inactive

What do the screens show for `O=c1[nH]c(=O)n(Cc2ccco2)c(O)c1C=NCCCn1ccnc1`?
BAP1 block: inactive; M1 ag: inactive; WNV NS2B-NS3 inh: inactive; M1 antagonist: -2.8; A340 absorber: inactive; Autofluor 339: inactive; M1 antag conf: inactive; mGluR4 antag: inactive

Results for CCOc1ccc(C(=O)Nc2ccc(Br)cc2C(=O)c2ccccc2)cc1 ?
BAP1 block: inactive

What do the screens show for `O=C(c1cc(-c2cccnc2)nc2ccccc12)N1CCC2(CC1)OCCO2`?
BAP1 block: inactive; M1 ag: inactive; WNV NS2B-NS3 inh: inactive; M1 antagonist: inactive; A340 absorber: inactive; Autofluor 339: inactive

What do the screens show for `NC1CC1c1ccccc1` (configuration not stated)?
BAP1 block: inactive

How did O=c1[nH]c(=O)n(CCc2ccc(F)cc2)c(O)c1C=NCCCn1ccnc1 do in these assays?
BAP1 block: inactive; M1 ag: inactive; WNV NS2B-NS3 inh: inactive; M1 antagonist: inactive; A340 absorber: inactive; Autofluor 339: inactive
